GDH-TPI inh: GDH-TPI coupling enzyme inhibitors, primary screen, artefact control for M. tuberculosis FBA inhibitor project, biochemical, absorbance, full deck; GDH-TPI coupled enzyme counterscreen, NADH absorbance; inhibition, % at 4.8 µM; hit rate 1.2% among 360,000; AID 588335, 2011; in the data active = inhibition above about 30%
Vc quorum ag: inducers of Vibrio cholerae quorum light production without autoinducers, primary screen, BH1578 luxS cqsA deficient, single point; V. cholerae BH1578 lux reporter, luminescence, 6 h; activation, % at 18.7 µM; hit rate 0.16% among 350,000; AID 588436, 2011; in the data active = activation mostly above about 9.7%, no sharp cut-off
BioA inh: M. tuberculosis BioA enzyme inhibitors, primary screen, biochemical, plate reader, single point, HTS; purified M. tuberculosis BioA enzyme; inhibition, % at 9.99 µM; hit rate 0.096% among 360,000; 7,8-diaminopelargonic acid synthase BioA (Mycobacterium tuberculosis); in the data active = inhibition above about 40%
Mtb FBA inh: Mtb FBA enzyme inhibitors, primary screen, biochemical, fluorescence, strain H37Rv; Fructose-bisphosphate aldolase (Mycobacterium tuberculosis (strain ATCC 25618 / H37Rv)), …; hit rate 2.3% among 360,000; purified M. tuberculosis FBA, fluorescence read-out; AID 588726, 2011; inhibition, % at 1 µM; in the data active = inhibition above about 27%
Target sequence (P9WQA3 whole entry, looked up): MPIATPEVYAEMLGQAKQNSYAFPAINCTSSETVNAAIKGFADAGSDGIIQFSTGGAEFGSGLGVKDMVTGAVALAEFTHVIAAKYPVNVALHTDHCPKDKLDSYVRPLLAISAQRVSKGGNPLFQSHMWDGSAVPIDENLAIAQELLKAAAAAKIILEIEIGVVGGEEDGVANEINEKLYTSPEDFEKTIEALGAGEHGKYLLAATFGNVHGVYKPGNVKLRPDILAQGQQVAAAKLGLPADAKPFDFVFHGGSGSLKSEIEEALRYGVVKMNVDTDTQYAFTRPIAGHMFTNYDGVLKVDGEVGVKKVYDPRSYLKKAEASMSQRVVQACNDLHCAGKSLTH
Of the large screens only hits and unclear results are named; the others gave an inactive call. Most compounds without a hit are left out; they make up all but 3% or so of the library.

O=[N+]([O-])c1ccc2nc(-c3ccc(Cl)cc3)n(OCc3ccccc3)c2c1	GDH-TPI inh 34 (no result: BioA inh)
Cc1cc(-n2c(=O)c(C#N)cc3c(=O)n4ccccc4nc32)no1	Mtb FBA inh active (no result: BioA inh)
NC(=O)N=Nc1c2[nH]c3ccccc3nc-2c2ccccc12	GDH-TPI inh 36.2
CC1=CC(c2ccccc2)n2nc(N3C(=O)C4CC=CCC4C3=O)nc2N1 (configuration not stated)	Mtb FBA inh 175.2
COc1cc(OC)cc(-c2c(C#Cc3ccsc3)c3cc(Br)ccc3n2C)c1	none
O=C1C2C3C=CC(C4CC34)C2C(=O)N1/N=C/c1ccc(-c2ccc(Cl)cc2[N+](=O)[O-])o1 (configuration not stated)	GDH-TPI inh 37
O=C1CSC(c2cn(-c3ccccc3)nc2-c2cc3ccccc3oc2=O)N1Cc1ccco1 (configuration not stated)	GDH-TPI inh 31.4
CCOc1ccc(Cc2onc3c2C(=O)CCC3)cc1OCC	Mtb FBA inh active
O=C(O)CC/C(=N\Nc1ccc(S(=O)(=O)N2CCOCC2)cc1[N+](=O)[O-])c1cccs1	GDH-TPI inh 67 (no result: BioA inh)
Cc1cc(=O)oc2cc(OCC(=O)N3CCOCC3)ccc12	none
CNc1cncc(-c2cccc(C(=O)N(C)C)c2)n1	Mtb FBA inh active
COc1cc(NC(=O)c2cc(Cl)ccc2Cl)ccc1-c1cc2ccccc2oc1=O	none
O=C(/C=C/c1cccs1)NC(=S)Nc1ccc(C(=O)O)cc1	GDH-TPI inh 74.0
CO[C@H]1CN(C)C(=O)c2ccc(NS(C)(=O)=O)cc2OC[C@@H](C)N(C(=O)C2CC2)C[C@H]1C	none (no result: GDH-TPI inh, Vc quorum ag, Mtb FBA inh)
Cc1ccc(S(=O)(=O)Oc2ccccc2/C=N/Nc2ccc(C(=O)O)cc2)cc1	GDH-TPI inh 51
C=CCNC(=S)N/N=C/c1ccc(C)c([N+](=O)[O-])c1	none (no result: BioA inh)
CCCCc1cc(=O)oc2c(C)c(OCC(=O)N3CCCC3)ccc12	none
Cc1ccc2nc(-c3ccc(NC(=O)COC(=O)c4ccc(Br)o4)cc3)sc2c1	none
O=C(/C=C/c1cccc([N+](=O)[O-])c1)c1ccc([N+](=O)[O-])o1	GDH-TPI inh 41
Cc1ccccc1-n1c(O)c(C=Nc2ccc(N(C)C)cc2)c(=O)[nH]c1=O	GDH-TPI inh 43.4
C[C@@H]1CN([C@@H](C)CO)C(=O)c2cc(NC(=O)C3CC3)ccc2O[C@@H]1CN(C)Cc1ccc(C(F)(F)F)cc1	none (no result: GDH-TPI inh, Vc quorum ag, Mtb FBA inh)
CC1CCN(CC(=O)Nc2nc(-c3ccccc3)cs2)CC1	none
Cc1cc(N/N=C/c2ccccc2)nc(N)n1	GDH-TPI inh 42
COc1ccc(Nc2nc(OC)nc(OC)n2)cc1	none
CCN(CC)c1ccc(/C=N/NC(=O)OC)c(O)c1	GDH-TPI inh 43.4
CCC(C)NC(=O)C1CCN(C(=O)COc2ccc3c4c(c(=O)oc3c2C)CCCC4)CC1 (configuration not stated)	none
COc1ccc([N+](=O)[O-])cc1-c1[nH]c(-c2ccc(C(=O)O)cc2)nc1-c1ccccc1	GDH-TPI inh 37
Clc1ccc(C2=NN(c3ccccc3)C(c3ccco3)C2)cc1 (configuration not stated)	Mtb FBA inh 161
Cc1c(-c2nc3ccccc3[nH]2)cnn1C	none
C=C(C)COc1ccc2c(CC)cc(=O)oc2c1C	none (no result: BioA inh)
CO[C@H]1CN(C)C(=O)c2cc(C#N)ccc2OC[C@H]2O[C@H](CC[C@H]2OC)CCN(C)C(=O)[C@H]1C	none (no result: GDH-TPI inh, Vc quorum ag, Mtb FBA inh)
COc1ccc(CCNC(=O)c2c(N)n(CCN3CCOCC3)c3nc4ccccc4nc23)cc1	none
COc1cc(/C=C2\NC(=S)NC2=O)ccc1OCc1cccc(C(=O)O)c1	GDH-TPI inh 32.2
C[C@H](NC(=O)[C@H]1[C@H](CO)[C@H]2Cn3c(cccc3=O)[C@@H]1N2Cc1ccccc1)c1ccccc1	none (no result: GDH-TPI inh, Vc quorum ag, Mtb FBA inh)
CN(CCC#N)c1ccc(C=C(C#N)c2cccc(C(F)(F)F)c2)cc1	none (no result: GDH-TPI inh, Vc quorum ag, BioA inh)
Cc1cccc(NC(=O)C[C@H]2CC[C@H]3[C@@H](COc4ccc(NC(=O)C5CCC5)cc4C(=O)N3C)O2)c1	none (no result: GDH-TPI inh, Vc quorum ag, Mtb FBA inh)
CC(C)C#Cc1ccc2c(c1)O[C@@H](CN(C)C(=O)c1ccccn1)[C@H](C)CN([C@H](C)CO)S2(=O)=O	none (no result: GDH-TPI inh, Vc quorum ag, Mtb FBA inh)
COCCNc1nc(N)c([N+](=O)[O-])c(NCC2CCCO2)n1 (configuration not stated)	GDH-TPI inh 38
CN(C)/C=N/c1nc2nccc(-c3ccccn3)n2n1	none (no result: BioA inh)
COc1ccc(C/C(O)=C(\C#N)c2nc3ccccc3s2)cc1	GDH-TPI inh 46.2
O=C(NCCc1ccccc1)Nc1cccc(Cl)c1	none (no result: BioA inh)
O=C(CSc1nc2ccccc2c(=O)[nH]1)Nc1ccc(C(=O)O)cc1	none
O=C(C[C@@H]1CC[C@H]2[C@@H](COC[C@@H](O)CN2Cc2ccncc2)O1)NCC1CC1	none (no result: GDH-TPI inh, Vc quorum ag, Mtb FBA inh)
O=C(/C(=C(\O)c1ccccc1)c1nc2ccccc2[nH]1)c1ccccc1	GDH-TPI inh 40
COCCCNC(=O)Cc1c(C)c2c(cc(C)c3c(C)c(C)oc32)oc1=O	none
CC(/C=C/c1ccccc1)=N/O	none
O=C(Nc1cccnc1Cl)c1cc2c(s1)-c1ccccc1OC2	Mtb FBA inh 152.7
CCOC(=O)c1cc(NC(=O)c2ccccc2)c(=O)oc1-c1ccccc1	GDH-TPI inh 33.3 (no result: BioA inh)
CC1(C(=O)NCC2CC2)Cc2c(-c3ccccc3)ccnc2O1 (configuration not stated)	none
Cc1ccc(S(=O)(=O)NC(CC(C)C)C(=O)Oc2ccc3c4c(c(=O)oc3c2)CCC4)cc1 (configuration not stated)	Mtb FBA inh active
CC(NC(=O)/C(C#N)=C/c1ccc(C(=O)O)cc1)c1ccccc1 (configuration not stated)	GDH-TPI inh 38
Cc1c2ccncc2cc2c1[nH]c1ccccc12	none
COC(=O)C1=C(C)NC(C)=C(C(=O)OC)C1c1cn(-c2ccccc2)nc1-c1ccco1	GDH-TPI inh 33.7
CN(C)/C=C/C(=O)c1cccc(Cl)c1	GDH-TPI inh 42.3 (no result: BioA inh)
Cc1noc(C)c1NC(=O)Nc1ccc2c(c1)C(=O)N([C@H](C)CO)C[C@@H](C)[C@@H](CN(C)S(C)(=O)=O)O2	none (no result: GDH-TPI inh, Vc quorum ag, Mtb FBA inh)
Cc1nnc(SCc2c(Cl)cccc2Cl)n(N)c1=O	Vc quorum ag 57.5 (no result: BioA inh)
COCC#Cc1cnc2c(c1)C(=O)N([C@@H](C)CO)C[C@@H](C)[C@H](CN(C)C(C)=O)O2	none (no result: GDH-TPI inh, Vc quorum ag, Mtb FBA inh)
CO[C@@H]1CN(C)C(=O)c2ccc(NS(C)(=O)=O)cc2OC[C@@H](C)NC[C@@H]1C	none (no result: GDH-TPI inh, Vc quorum ag, Mtb FBA inh)
S=c1[nH]nc(-c2ccc3ccccc3n2)o1	GDH-TPI inh 38
CSCC[C@H](NC(=O)Cc1c(C)c2cc3c(C)c(C)oc3cc2oc1=O)C(=O)N[C@@H](C(=O)O)c1ccccc1	none
CNC(=O)C1CCN(S(=O)(=O)c2c(C)noc2/C=C/N(C)C)CC1	GDH-TPI inh 34.8
CCN(CC)C(=O)CSc1nc2c(sc(=S)n2-c2ccccc2)c(=O)n1-c1ccccc1OC	none
CO[C@@H]1CN(C)C(=O)c2ccc(NS(=O)(=O)c3cn(C)cn3)cc2OC[C@@H](C)N(Cc2cccc(F)c2)C[C@H]1C	none (no result: GDH-TPI inh, Vc quorum ag, Mtb FBA inh)
CCN1CCN(c2oc(/C=C/c3ccccc3)nc2C#N)CC1	GDH-TPI inh 48, Mtb FBA inh 192 (no result: BioA inh)
C[C@@H]1CN([C@@H](C)CO)C(=O)Cc2cc(NC(=O)NC3CCCCC3)ccc2O[C@H]1CN(C)Cc1ccc(Oc2ccccc2)cc1	none (no result: GDH-TPI inh, Vc quorum ag, Mtb FBA inh)
